The whole screen tested about 310,000 compounds, of which about 2,200 (0.71%) showed an effect of 50% or more. Effects have a minus sign here. This is one part of a sample in which strong results are shown more often than they occur.
biological target: human ether-à-go-go-related gene (hERG) potassium channel (human, UniProt Q12809); assay: primary screen, population patch clamp on CHO cells stably expressing hERG; higher = less effect of the substance
Sequence (Q12809 whole entry, looked up): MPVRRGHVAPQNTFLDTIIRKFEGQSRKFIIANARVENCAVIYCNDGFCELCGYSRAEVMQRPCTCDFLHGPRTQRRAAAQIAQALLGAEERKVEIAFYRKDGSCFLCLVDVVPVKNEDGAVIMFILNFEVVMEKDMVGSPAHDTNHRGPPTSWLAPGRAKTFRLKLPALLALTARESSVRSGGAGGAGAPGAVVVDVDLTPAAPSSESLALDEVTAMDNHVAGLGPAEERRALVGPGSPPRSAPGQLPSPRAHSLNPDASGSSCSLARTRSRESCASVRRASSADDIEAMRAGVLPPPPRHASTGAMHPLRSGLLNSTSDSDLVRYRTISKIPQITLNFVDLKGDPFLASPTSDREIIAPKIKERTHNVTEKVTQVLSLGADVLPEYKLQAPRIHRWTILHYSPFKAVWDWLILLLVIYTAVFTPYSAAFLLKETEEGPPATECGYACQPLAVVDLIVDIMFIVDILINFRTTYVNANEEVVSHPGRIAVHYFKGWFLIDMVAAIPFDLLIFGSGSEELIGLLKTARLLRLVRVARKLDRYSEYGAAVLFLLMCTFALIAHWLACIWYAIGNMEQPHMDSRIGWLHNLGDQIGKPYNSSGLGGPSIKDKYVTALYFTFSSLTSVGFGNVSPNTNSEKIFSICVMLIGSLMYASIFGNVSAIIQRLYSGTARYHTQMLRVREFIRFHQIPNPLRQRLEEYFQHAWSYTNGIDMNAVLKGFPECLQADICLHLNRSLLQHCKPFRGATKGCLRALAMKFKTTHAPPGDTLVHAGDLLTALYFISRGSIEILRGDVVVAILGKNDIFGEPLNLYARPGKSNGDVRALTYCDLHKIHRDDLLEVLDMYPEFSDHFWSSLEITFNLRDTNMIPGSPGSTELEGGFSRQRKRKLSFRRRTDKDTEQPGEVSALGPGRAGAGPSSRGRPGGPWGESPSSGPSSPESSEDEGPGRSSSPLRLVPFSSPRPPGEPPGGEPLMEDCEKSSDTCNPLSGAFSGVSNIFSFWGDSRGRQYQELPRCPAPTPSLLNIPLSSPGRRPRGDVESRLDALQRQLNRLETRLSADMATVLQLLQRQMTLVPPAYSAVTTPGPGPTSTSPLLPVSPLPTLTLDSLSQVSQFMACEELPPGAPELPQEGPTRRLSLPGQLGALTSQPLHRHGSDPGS

Row | SMILES | hERG current change (%, negative = inhibition) at 1uM [%]
1 | COc1ccc(N(C(=O)c2cnsn2)C(C(=O)NC2CCCCC2)c2ccncc2)cc1 (stereo not drawn) | 7.11
2 | COc1cccc(CNC(=O)C2CCN(S(=O)(=O)c3ccc4c(c3)CCC(=O)N4)CC2)c1 | 17.5
3 | N#Cc1c(-c2ccccc2)cc(-c2ccc3c(c2)OCO3)[nH]c1=O | 11
4 | COc1ccc(C(CCNCc2ccc(N(C)C)cc2)c2ccccc2OC)cc1 (stereo not drawn) | -18.4
5 | C/C=C(\C)C(=O)NCCN1C2=NC[C@H](C)N2C[C@@H]1Cc1ccc(OC)cc1 | 7.75
6 | CC1C(=O)CC(c2ccc([N+](=O)[O-])cc2)NC1c1ccc([N+](=O)[O-])cc1.Cl (stereo not drawn) | -51
7 | OCC1(Cc2ccccc2C(F)(F)F)CCN(Cc2ccccc2)CC1 | 3.01
8 | O=C(c1ccc(C(F)(F)F)cc1)C1CCCN(Cc2cccn2-c2ncccn2)C1 (stereo not drawn) | -88
9 | O=C(CSc1nncn1-c1ccccc1)Nc1cc(Cl)cc(Cl)c1 | 5.88
10 | O=C(COC(=O)CCS(=O)(=O)c1ccccc1)Nc1ccccc1 | 0.18
11 | O=S(=O)(CCc1nnc(-c2ccc(Br)cc2)o1)c1ccc(Cl)cc1 | 6.04
12 | CCCCCCOC(=O)C[N+](C)(C)CCOC1CC2CCC1(C)C2(C)C.[Cl-] (stereo not drawn) | -69
13 | Cc1c(O)ccc(NS(=O)(=O)c2ccccc2)c1C | 13
14 | CCCCCCCNC(=O)C1(CC2CC(c3cccc(Br)c3)=NO2)CCN(C(=O)CCCCCBr)CC1 (stereo not drawn) | -72
15 | O=C(COC(=O)CCC(=O)c1ccccc1)NCCc1ccccc1 | 4.19
16 | Cc1cc(OC(C)C(=O)NCc2cccnc2)c2c(C)cc(=O)oc2c1 (stereo not drawn) | 9.3
17 | OCCC1CN(Cc2cnc(-c3ccc(Cl)cc3)nc2)CCN1C1CCCCC1 (stereo not drawn) | -31.1
18 | CCCn1cc(CN2CCC(Cc3cccc(F)c3)(C(=O)OCC)CC2)c(C)n1 | -60.3
19 | O=C1C2CCCN2C(=O)N1CCN1CCN(c2ccccc2)CC1 (stereo not drawn) | -10.6
20 | CCN1CCN(c2nc(Nc3cccc(C)c3)nc(N)c2[N+](=O)[O-])CC1 | -36.9
21 | CC(Oc1ccc2ccc(=O)oc2c1)C(=O)NC1CCN(Cc2ccccc2)CC1 (stereo not drawn) | -38.3
22 | O=C(Cc1ccc([N+](=O)[O-])cc1)OCc1c(F)cccc1Cl | 14.7

Row | SMILES | hERG current change (%, negative = inhibition) at 1uM [%]
23 | Cc1cccc(CN2CCN(CC(=O)NCc3ccc(F)cc3)C2=O)c1 | 7.12
24 | CC1(C)CC(=O)CC2(C1)NCC(c1ccccc1Cl)c1c2[nH]c2ccccc12.Cl (stereo not drawn) | -3.21
25 | Cc1[nH]nc2c1C(c1ccccc1F)CC(=O)N2 (stereo not drawn) | -1.84
26 | CCOc1ccc(NC(=O)CN(c2ccc(OC)cc2)S(C)(=O)=O)cc1 | 8.87
27 | Cc1ccc(C(=O)N/C(=C/c2ccc(-c3ccc(Br)cc3)o2)C(=O)NC2CCS(=O)(=O)C2)cc1 (stereo not drawn) | 3.65
28 | C/C(=N\O)c1ccc2c(c1)CC(C)O2 (stereo not drawn) | 13.6
29 | CC1(C)Cc2cccc(OCC(=O)N3CCN(c4ccc([N+](=O)[O-])cc4)CC3)c2O1 | -51.8
30 | O=S1(=O)CCC(NC(=S)Nc2ccc3ccccc3c2)C1 (stereo not drawn) | 11.6
31 | C=CCS(=O)(=O)N1CCCC(C(=O)c2cccc(Cl)c2)C1 (stereo not drawn) | 14.2
32 | N=c1c(C(=O)NCC2CCCO2)cc2c(=O)n3ccccc3nc2n1Cc1ccc(F)cc1 (stereo not drawn) | -82.7
33 | O=C(CCCc1ccccc1)N1CCN(c2ccc([N+](=O)[O-])cc2)CC1 | -48.2
34 | CC1CCC(C(C)C)C(OC(=O)COC(=O)c2ccccc2N)C1 (stereo not drawn) | 4.58
35 | CN(C)c1ccc(C(=O)c2ccccc2C(=O)O)c(O)c1 | 13.2
36 | Cc1ccsc1/C=N/n1c(-c2ccncc2)n[nH]c1=S | 19.8
37 | CCC1CCCCN1CCCCOc1cccc(Cl)c1.O=C(O)C(=O)O (stereo not drawn) | -55.6
38 | CCOc1ccc(CN2CCN(Cc3cccn3-c3nccs3)CC2CCO)cc1 (stereo not drawn) | -84
39 | O=C1c2ccccc2C(=O)N1OCc1ccc(Cl)cc1 | 8.72
40 | Nc1nc(Cn2nnc(-c3ccccc3F)n2)nc(N2CCOCC2)n1 | -53.8
41 | Cc1cc(=O)[nH]c(SC(C)C(=O)Nc2cccc3ccccc23)n1 (stereo not drawn) | 6.33
42 | COc1ccc(C(=O)Nc2nc3ccccc3[nH]2)cc1 | 20.6
43 | CCCOc1ccc(OCCN2CCCC(C)C2)cc1.O=C(O)C(=O)O (stereo not drawn) | 0.638
44 | Cc1ccc(-n2[nH]c(C)c(/C=N/Nc3ccc([N+](=O)[O-])cc3[N+](=O)[O-])c2=O)cc1C | 9.38

Row | SMILES | hERG current change (%, negative = inhibition) at 1uM [%]
45 | CCOC(=O)C1(Cc2ccccc2)CCCN(CCCn2cccn2)C1 (stereo not drawn) | 3.88
46 | Cc1nn(Cc2noc(C(=O)NCc3ccc4c(c3)OCO4)n2)c(C)c1Br | 1.08
47 | O=c1nc(-c2ccccc2)n(-c2ccccc2)c2ncccc12 | 10.8
48 | O=C(CSc1nnc(-c2cccnc2)n1CCN1CCCCC1)Nc1cccc(Cl)c1 | -80.3
49 | Cc1nc(SCCC(=O)O)c2cc(-c3ccccc3)sc2n1 | 6.67
50 | CCCCN(C(=O)/C=C/c1ccco1)c1c(N)n(Cc2ccccc2)c(=O)[nH]c1=O | 7.19
51 | O=C(NCc1ccncc1)C(=O)NCC(c1ccco1)N1CCN(c2ccccc2)CC1 (stereo not drawn) | 3.03
52 | CCOc1ccc(-n2c(-c3ccc(Br)cc3)c[n+]3c2CCCCC3)cc1.[Br-] | -46.5
53 | Cc1ccc2c(Cn3ccnc3)cc(=O)oc2c1C | 15.6
54 | CC(C)c1cc(C(=O)N2CCCC(N3CCN(c4ccccc4F)CC3)C2)nc(N)n1 (stereo not drawn) | 10.1
55 | O=C(NC1CC2CCCC(C1)N2Cc1ccccc1)c1ccc([N+](=O)[O-])cc1 (stereo not drawn) | -82.2
56 | OCCCNc1nc(-c2ccccc2)c2cc(Cl)ccc2n1 | 5.65
57 | Cc1cc(-n2cccn2)ccc1CN1CCN(CC(C)C)C(CCO)C1 (stereo not drawn) | 0.354
58 | COC/C=C/C1=CC2=CC(=O)C(C)(OC(=O)c3cnc4ccccc4n3)C(=O)C2=CN1C1CCCCC1 (stereo not drawn) | 9.88
59 | O=C(Nc1ccccc1N1CCCC1)c1cc(S(=O)(=O)N2CCOCC2)ccc1Cl | -9.58
60 | O=C(CCCCCBr)N1CCC(CC2CC(c3ccc(Cl)cc3)=NO2)(C(=O)NCC2CCCCC2)CC1 (stereo not drawn) | -37.5
61 | CCNc1nc(NCC)nc(N/N=C/c2ccc(Br)cc2)n1 | 8.67
62 | O=C(O)/C=C\C(=O)O.c1ccc(Sc2ccccc2CN2CCCC2)cc1 | -11.3
63 | CC(C)C(=O)Nc1ccc2c(c1)oc1ccccc12 | 11.8
64 | COc1ccc(C(CNC(=O)c2ccc(C)o2)N2CCOCC2)cc1 (stereo not drawn) | -1.5
65 | COc1ccc(C(=O)NC2CCN(Cc3c(F)cccc3Cl)CC2)cc1OC | 10.1
66 | COc1ccccc1C(=O)N/C(=C/c1ccc(Br)cc1)C(=O)NCCO | 1.21

Row | SMILES | hERG current change (%, negative = inhibition) at 1uM [%]
67 | COc1ccc(N2CCN(c3cc(C)nc4ccc(OC)cc34)CC2)cc1 | -31
68 | COc1ccccc1CNC(=O)CSc1nc2ccccc2c(=O)n1CCCN1CCOCC1 | -6.17
69 | CN(C(=O)CSc1nc2cc(C(=O)O)ccc2c(=O)n1Cc1ccccc1)C1CCS(=O)(=O)C1 (stereo not drawn) | 17.6
70 | CNC(=O)NC(=O)C(C)N1CCN(C/C=C/c2ccccc2)CC1 (stereo not drawn) | -32.1
71 | CCOC(=O)C1(CCOc2ccccc2)CCN(Cc2ccc(OCC)c(CO)c2)CC1 | -82.4
72 | N=c1c(S(=O)(=O)c2ccc(Br)cc2)cc2c(=O)n3ccccc3nc2n1C1CCCCC1 | 21.1
73 | C=CCn1c(SCC(=O)OCC)nc2cc(C(=O)NCc3ccco3)ccc2c1=O | -9.92
74 | CCN(Cc1ccccc1)CC(O)COC(c1ccc(OC)cc1)c1ccc(OC)cc1 (stereo not drawn) | -32.9
75 | CC(NCC(=O)NCCc1ccc(S(N)(=O)=O)cc1)c1ccc(F)cc1 (stereo not drawn) | 15.1
76 | CC(C)c1cc(NCCCN2CCOCC2)n2c(nc3ccccc32)c1C#N | -55.7
77 | CCCCCCCNC1=CC(=O)CC(c2ccco2)C1 (stereo not drawn) | -77.6
78 | CCc1ccc(NC(=O)C(=O)NCCN2CCN(S(C)(=O)=O)CC2)cc1 | 18.2
79 | C=CCOc1ccccc1/C=N/NC(=O)Cc1ccccc1 | 14.3
80 | O=C(Nc1ccccc1)N(CCCN1CCOCC1)Cc1cccs1 | -29.2
81 | O=C(NS(=O)(=O)c1ccccc1)c1ccccc1O | 0.636
82 | CCOc1cc(/C=C2/C(=N)N3C(=NC2=O)SN=C3S(C)(=O)=O)ccc1OS(=O)(=O)c1ccccc1 | 17.3
83 | O=C(Nc1ccccc1)c1nccn1Cc1ccc(F)cc1 | 11.3
84 | N#Cc1ncc(-c2ccc3c(c2)OCCOCCOCCOCCO3)nc1C#N | -63.6
85 | CN1CCN(c2nc(-c3ccc(Cl)cc3Cl)nc3ccccc23)CC1 | -58.1
86 | O=[N+]([O-])c1cccc(N(CC(O)CN2CCCC2)S(=O)(=O)c2ccccc2)c1 (stereo not drawn) | -25.9
87 | C=C(C)CN1C(=O)c2ccccc2C1=O | 4.89

Source: PMC4336329 (PLoS ONE, 2015)
